Laboratory results taken from PubChem BioAssay AID1619 (SRMLSC, 2009).
Screen size: about 220,000 compounds; about 830 (0.38%) were called active.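 Rule for the calls: active = compound inhibiting the enzyme by more than half at any dose during confirmatory dose-response retesting; inconclusive = strong single-dose inhibitors picked by rank but not retested; inactive = the rest.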 Not all results are given here. Potency and affinity values are given separately.

What follows are compounds tested against Leucine aminopeptidase (Plasmodium falciparum (isolate 3D7)) (UniProt Q8IL11) (assay: P. falciparum M17LAP inhibitors, primary screen, biochemical, fluorogenic H-Leu-NHMec substrate, 1536-well (AID 1619;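 note: plate controls were full reaction with DMSO carrier for no effect and no enzyme background for full effect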)). Details: recombinant M17LAP, H-Leu-NHMec fluorogenic kinetic assay; at 30 µM; active compounds read high.
Leucine aminopeptidase (Plasmodium falciparum (isolate 3D7)), sequence (Q8IL11 whole entry, looked up): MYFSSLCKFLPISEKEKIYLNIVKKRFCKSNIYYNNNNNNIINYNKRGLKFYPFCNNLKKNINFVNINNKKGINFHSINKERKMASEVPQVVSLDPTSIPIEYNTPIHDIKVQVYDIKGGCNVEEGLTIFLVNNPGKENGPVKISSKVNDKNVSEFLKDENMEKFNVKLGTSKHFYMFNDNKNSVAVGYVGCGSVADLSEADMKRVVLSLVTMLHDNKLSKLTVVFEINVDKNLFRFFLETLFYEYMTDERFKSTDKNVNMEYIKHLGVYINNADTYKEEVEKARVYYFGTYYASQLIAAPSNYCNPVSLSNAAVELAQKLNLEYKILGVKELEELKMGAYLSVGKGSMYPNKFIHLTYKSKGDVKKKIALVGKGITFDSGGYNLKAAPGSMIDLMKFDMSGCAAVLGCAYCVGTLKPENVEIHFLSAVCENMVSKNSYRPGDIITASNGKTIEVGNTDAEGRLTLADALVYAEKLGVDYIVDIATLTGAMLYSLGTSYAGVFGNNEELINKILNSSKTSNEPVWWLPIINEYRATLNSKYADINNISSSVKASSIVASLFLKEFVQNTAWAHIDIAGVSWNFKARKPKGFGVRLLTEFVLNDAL

inhibition, inactive:
Cc1ccc2nc(-c3ccc(NC(=O)CN4CCN(C(=O)c5ccco5)CC4)cc3)sc2c1 4.66%
O=C(CN1CCN(Cc2ccccc2)CC1)NCC1COc2ccccc2O1 (stereo unspecified) 17%
O=C(CN1C(=O)c2ccccc2C1=O)NCC1CCCO1 (stereo unspecified) 10.2%
CC1CCCCC1NC(=O)COC(=O)c1ccc(N(C)C)cc1 (stereo unspecified) -9.99%
CCOC(=O)C1C(=O)NC(N2CCN(CC)CC2)=NC1c1ccccc1 (stereo unspecified) 2.42%
COc1ccc(Cc2c(O)nc(SC)n(C(C)=O)c2=O)cc1 -1.99%
Nc1nc(SCC(=O)Nc2ccc(Cl)cc2)[nH]c(=O)c1-c1ccccc1 13.7%
COc1ccccc1NC(=O)CSc1nc(O)c(Cc2ccccc2)c(=O)[nH]1 35.1%
COc1ccc(-n2c(SCC(=O)N3CCOCC3)nc(O)c(Cc3ccccc3)c2=O)cc1 20.3%
COc1ccc(-c2noc(CSc3nc(N)c(-c4ccccc4)c(=O)[nH]3)n2)cc1OC -5.97%
COc1ccc(-c2noc(CSc3nc(N)c(-c4ccccc4)c(=O)[nH]3)n2)cc1 10.2%
O=C(CSc1nc(O)c(Cc2ccccc2)c(=O)[nH]1)Nc1ccccc1 51.3%
Nc1nc(SCC(=O)Nc2ccccc2)[nH]c(=O)c1-c1ccccc1 8.35%
CCOCCCNC(=O)CCNC(=O)c1cc(OC)c(OC)c(OC)c1 3.56%
CCN(CC)S(=O)(=O)c1ccc(C(=O)NCCN2C(=O)S/C(=C\c3cccnc3)C2=O)cc1 -4.15%
[N-]=C=C1C(=S)NC(=O)[C@H]([n+]2ccccc2)[C@H]1c1ccc(Cl)cc1 6.14%
COc1cc(NC(=O)c2ccccc2Cl)c(OC)cc1NC(=O)CN1CCCCC1 13.6%
CC(=O)Nc1ccc(C(=O)CSc2nnnn2C2CCCC2)cc1 11.4%
O=C(Cc1ccccc1)NCC(=O)OC(c1ccccc1)c1ccccc1 0.75%
OC(C#CCN1CCCC1)c1ccccc1 (stereo unspecified) 9.35%
O=S(=O)(c1ccccc1)n1ccc2cccnc21 7.22%
Cc1ccc(S(=O)(=O)CCC(=O)NCc2ccccc2Cl)cc1 22.9%
Cc1ccc(C)c2nc3sc(C(=O)N4CCCc5ccccc54)c(N)c3cc12 8.65%
O=C1C2C(c3ccccc3)C=CC(c3ccccc3)C2C(=O)N1C1CCCCC1 (stereo unspecified) 4.34%
COc1cccc(NC(=O)CSc2ncnc3c2oc2ccccc23)c1 2.46%
COCCn1c(SCC(=O)Nc2cccc(OC)c2)nc2c(oc3ccccc32)c1=O -1.96%
